Experimental data from PubChem BioAssay (NCATS).
Results filed as inconclusive are left out. The source made the active and inactive calls. Unless noted, calls follow the shape of the dose curve; as a rule, active = well fitted curve in the direction sought with a large enough effect; inconclusive = small, poorly fitted or top-dose-only effect, or another doubt; inactive = no such curve, though single readings can be large; an effect the other way counts as inactive or inconclusive. Where a SMILES comes first, the peptide text is derived from it. [ ]: non-standard residue; d: D form. Dip = N[C@H](C(=O)O)C(c1ccccc1)c1ccccc1

What was measured:
[1] = Primary qHTS for inhibitors of nuclear receptor binding SET domain protein 2 (NSD2) in an isogenic RCH-ACV NSD2 p.E1099K mutant (9B) (AID 1645876); also: nearly all actives have a fitted effect of over 70% in size; also: potency is read from the fitted curve at half-maximal effect
[2] = Primary qHTS for inhibitors of nuclear receptor binding SET domain protein 2 (NSD2) in an RCH-ACV wild type WT cells (2C) (AID 1645877); also: nearly all actives have a fitted effect of over 70% in size; also: potency is read from the fitted curve at half-maximal effect
[3] = target: Glutathione peroxidase 1 (Homo sapiens) (UniProt P07203); assay: Primary qHTS Assay for Inhibitors of Recombinant Selenoprotein Glutathione Peroxidase 1 (GPX1) (AID 1845191); also: nearly all actives have a fitted effect of over 65% in size
In short: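 NADPH consumption tracked by fluorescence at 340/450 nm between t=0 and t=15 min, room temperature. Final mix: 10 nM GPX1, 100 nM glutathione reductase, 1 mM GSH, 0.5 mM NADPH, 0.5 mM cumene hydroperoxide, 0.01% BSA; 30 min compound–enzyme preincubation.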

[4] = target: Phospholipid hydroperoxide glutathione peroxidase GPX4 (Homo sapiens) (UniProt P36969); assay: Primary qHTS Assay for Inhibitors of Recombinant Selenoprotein Glutathione Peroxidase 4 (GPX4) (AID 1845192); also: nearly all actives have a fitted effect of over 65% in size
In short: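 NADPH consumption followed by fluorescence at 340/450 nm, t=0 and after 15 min at room temperature. Reaction started with cumene hydroperoxide (0.5 mM final) after 30 min compound–GPX4 preincubation; final 200 nM GPX4, 100 nM GR, 1 mM GSH, 0.5 mM NADPH.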

[5] = qHTS drug screen for cell cycle checkpoint inhibitors in PARPi-resistant BRCA-mutant ovarian cancer cell lines. (AID 1963452; calls by dose curve); conditions: PEO1/OlaR viability, CellTiter-Glo luminescence, 96 h, stronger effect = lower value
In short: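 PEO1, PEO4 and PEO1/OlaR ovarian cancer cells, 600 per well, exposed 96 h at 37C to a dilution series. Viability read by CellTiter-Glo luminescence, normalized to DMSO and empty wells; activity summarized as Z-AUC.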

[6] = NCATS anti-infectives library activity on HEK293 viability as a counter-qHTS vs the C. elegans viability qHTS (AID 1745854);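 also: HEK293 cells exposed to compounds for 24 hr before the viability read; % is scaled to controls: 0 for no effect and ±100 for the full control effect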
In short: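 Counter-screen for cytotoxicity: HEK293, 24 hr, 37C, compounds up to 41.7 uM final (a dilution series, 1:5). Readout CellTiter-Glo luminescence, 10 min RT. Digitonin control, 83.3 uM final.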

[7] = measured here: PEO1 parental Z-AUC

Sequence of Glutathione peroxidase 1 (Homo sapiens) (P07203 whole entry, looked up): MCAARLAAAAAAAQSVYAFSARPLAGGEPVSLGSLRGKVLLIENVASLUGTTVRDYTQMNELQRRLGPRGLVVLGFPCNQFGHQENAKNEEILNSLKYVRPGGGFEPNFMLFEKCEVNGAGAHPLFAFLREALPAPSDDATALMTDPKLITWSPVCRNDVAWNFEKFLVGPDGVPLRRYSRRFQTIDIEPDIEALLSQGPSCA
Sequence of Phospholipid hydroperoxide glutathione peroxidase GPX4 (Homo sapiens) (P36969 whole entry, looked up): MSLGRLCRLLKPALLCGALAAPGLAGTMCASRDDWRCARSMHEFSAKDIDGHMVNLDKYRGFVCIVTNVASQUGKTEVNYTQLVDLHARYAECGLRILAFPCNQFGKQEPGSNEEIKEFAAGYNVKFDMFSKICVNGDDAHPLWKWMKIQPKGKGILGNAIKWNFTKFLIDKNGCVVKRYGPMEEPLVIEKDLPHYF

SMILES | Potency [1] | Potency [2] | Potency [3] | Potency [4] | Z-AUC [5] | Z-AUC [5, 7] | Z-AUC ([5]; measured here: PEO4 Z-AUC) | outcome [6]
N#Cc1cccnc1N1CCN(C(=O)c2cccc(Cc3n[nH]c(=O)c4ccccc34)c2)CC1 | 0.0332 µM (active) | 0.0209 µM (active) | inactive | inactive | -1.35 (inactive) | -2.79 | -1.63 | –
c1ccc2c(-c3cnn4cc(-c5ccc(OCCN6CCOCC6)cc5)cnc34)ccnc2c1 | 3.62 µM (active) | 3.23 µM (active) | inactive | inactive | -1.41 (inactive) | -1.08 | -0.99 | –
CCC(=O)NC[C@H](Cc1ccc(OCCc2nc(-c3ccccc3)oc2C)cc1)N/C(C)=C\C(=O)c1ccc(C(F)(F)F)cc1 | inactive | inactive | inactive | inactive | 0.763 (inactive) | 0.398 | 0.423 | –
O=C(c1ccc(Nc2nc(C3CC3)cn3c(-c4cn[nH]c4)cnc23)c(F)c1)N1CCOCC1 | 9.34 µM (active) | 9.34 µM (active) | inactive | inactive | – | – | – | –
CCOC(=O)CCNc1cc(N2CCc3ccccc3CC2)nc(-c2ccccn2)n1 | 2.35 µM (active) | 2.63 µM (active) | inactive | inactive | 0.71 (inactive) | 0.271 | -0.212 | –
CC(/C=C/[C@@H]1C[C@]1(C)c1ccc2c(c1)C(C)(C)CCC2(C)C)=C\C(=O)O | inactive | inactive | inactive | – | – | – | – | –
Cc1ccc(Sc2ccccc2N2CCNCC2)c(C)c1 | 10.5 µM (active) | 7.42 µM (active) | inactive | inactive | 0.87 (inactive) | 0.0255 | -0.0248 | –
CCNC(=O)Nc1ccc(-c2nc3c(c(N4CCOC[C@@H]4C)n2)CCN(C2COC2)C3)cc1 | 0.833 µM (active) | 0.742 µM (active) | inactive | inactive | – | – | – | –
COc1ccc(S(=O)(=O)N(C(C)=O)c2ccccc2/C=C/c2cc[n+]([O-])cc2)cc1 | 1.05 µM (active) | 1.05 µM (active) | inactive | – | – | – | – | –
Cc1ccc(Nc2cc(N[C@@H]3CCCC[C@@H]3N)nnc2C(N)=O)nc1C | 1.05 µM (active) | 0.934 µM (active) | inactive | inactive | -0.241 (inactive) | -0.11 | 0.345 | –
Oc1cccc(Nc2ncnc3sc4c(c23)CCCC4)c1 | 9.2 µM (active) | 8.2 µM (active) | inactive | – | – | – | – | –
CCN1/C(=C/C(C)=O)Sc2ccc(OC(C)=O)cc21 | 16.4 µM (active) | 20.6 µM (active) | inactive | – | – | – | – | –
NCCCC[C@H](NC(=O)[C@@H](NC(=O)[C@H](Cc1c[nH]c2ccccc12)NC(=O)[C@H](CCCCN)NC(=O)[C@H](CCCCN)NC(=O)[C@H](Cc1c[nH]c2ccccc12)NC(=O)[C@H](Cc1c[nH]c2ccccc12)NC(=O)[C@H](CCCCN)NC(=O)[C@@H](N)CCCCN)C(c1ccccc1)c1ccccc1)C(N)=O (H-KKWWKKW[Dip]K-NH2) | 13.2 µM (active) | 20.9 µM (active) | inactive | inactive | 0.988 (inactive) | 0.826 | 0.857 | –
CC[C@H](NC(=O)[C@H](C)NC)C(=O)N1C[C@@H](O)C[C@H]1Cc1c(-c2[nH]c3cc(F)ccc3c2C[C@@H]2C[C@H](O)CN2C(=O)[C@H](CC)NC(=O)[C@H](C)NC)[nH]c2cc(F)ccc12 | 5.25 µM (active) | 18.6 µM (active) | – | – | 1.52 (inactive) | 1.38 | 0.68 | inactive
O=Nc1c(-c2c(O)[nH]c3ccc(F)cc23)[nH]c2ccccc12 | 1.84 µM (active) | 2.06 µM (active) | inactive | – | – | – | – | –
Cc1ccc(-n2nc(C(C)(C)C)cc2NC(=O)NCc2cc(F)ccc2Oc2ccc3c(cnn3CCO)c2)cc1 | 16.6 µM (active) | 14.8 µM (active) | inactive | inactive | 1.04 (inactive) | 0.682 | 0.464 | –
O=C(/C=C/c1ccc2ccccc2n1)c1ccncc1 | 3.66 µM (active) | 4.11 µM (active) | inactive | – | – | – | – | –
Cc1cc(OCCCc2c3n(c4c(-c5c(C)nn(C)c5C)c(Cl)ccc24)[C@H](C)CN(c2cn(C)c4ccc(C(=O)O)cc24)C3=O)cc(C)c1Cl | 4.68 µM (active) | 2.09 µM (active) | inactive | – | – | – | – | –
C[C@@H](C(=O)Nc1ccc(Cl)cc1)C1CCC(c2ccnc3ccc(F)cc23)CC1 (stereo partly specified) | 14.8 µM (active) | 13.2 µM (active) | inactive | inactive | -1.08 (inactive) | -1.14 | -0.907 | –
CCc1cc(/C(C)=N/OCc2ccc(C3CCCCC3)c(C(F)(F)F)c2)ccc1CN1CC(C(=O)O)C1 | inactive | inactive | inactive | inactive | -0.0137 (inactive) | -0.327 | 0.118 | –
CCNCCc1ccc(CN(CC)c2cc(OC)ccc2[C@@H]2CCc3cc(O)ccc3C2)cc1 | 6.61 µM (active) | 7.42 µM (active) | inactive | inactive | -0.771 (inactive) | -0.865 | -1.44 | –
COc1ccc(Oc2cc(NCCC(F)(F)F)c3ncc(-c4ccc(C(=O)NC5CC5)c(C)c4)n3n2)c(F)c1F | 0.0235 µM (active) | 0.0148 µM (active) | inactive | inactive | 1.26 (inactive) | 0.0575 | -0.837 | –
C/C=C/C[C@@H](C)C(=O)[C@H]1C(=O)N[C@@H](C(C)C)C(=O)N(C)CC(=O)N(C)[C@@H](CC(C)C)C(=O)N[C@@H](C(C)C)C(=O)N(C)[C@@H](CC(C)C)C(=O)N[C@@H](C)C(=O)N[C@H](C)C(=O)N(C)[C@@H](CC(C)C)C(=O)N(C)[C@@H](CC(C)C)C(=O)N(C)[C@@H](C(C)C)C(=O)N1C | inactive | inactive | inactive | inactive | -0.152 (inactive) | -0.111 | 0.176 | –
